This passage reports Potency, outcome and max activation results from PubChem BioAssay (Tox21).

Values without a mark were called inactive. Records with an inconclusive call do not appear. The source made the active and inactive calls. Unless noted, calls follow the shape of the dose curve; as a rule, active = well fitted curve in the direction sought with a large enough effect in the repeat runs; inconclusive = weak or mixed curves; inactive = no such curve, though single readings can be large; an effect the other way counts as inactive or inconclusive.

Assay [1] deals with Thyrotropin receptor (Homo sapiens) (UniProt P16473). As to the kind of experiment: qHTS assay to identify small molecule antagonists of the thyroid stimulating hormone receptor (TSHR) signaling pathway (AID 1259385; calls by dose curve; also: nearly all actives have a fitted effect of over 20% in size). In short, it runs like this:
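Antagonist mode: compound-treated TSHR-expressing HEK293 cells were stimulated with 1.5 ng/mL TSH (final) in presence of Ro20-1724 for 30 min at RT. HTRF cAMP detection after 1 h; each compound tested at 15 concentrations, triplicate.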
On the technique in general: Quantitative high-throughput screening tests each substance at several concentrations.

Assay [2] can be described thus: qHTS assay to identify small molecule agonists of the estrogen receptor alpha (ER-alpha) signaling pathway in the presence of an antagonist - cell viability counter screen (AID 1259386).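 Also: series mostly up to about 92 µM; cells exposed to compounds for 22 h at 37 °C before the viability read; nearly all actives have a fitted effect of over 30% in size.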 The essentials: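 The test measures whether compounds kill ER-alpha reporter cells (VM7Luc4E2) under antagonist co-treatment (ICI-182,780, 10.0nM). Fluorescence from CellTiter-Fluor is read after a 22hr exposure.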

Assay [3] concerns the target Progesterone receptor (Homo sapiens) (UniProt P06401). As to the kind of experiment: qHTS assay to identify small molecule agonists of the progesterone receptor (PR) signaling pathway (AID 1346784; calls by dose curve; also: nearly all actives have a fitted effect of over 30% in size; also: potency is read from the fitted curve at half-maximal effect). In short, it runs like this: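 HEK 293T PR-UAS-bla reporter cells, 2% charcoal-stripped FBS; 6 hr settle at 37C/5% CO2, compound (DMSO) 16 hr, LiveBLAzer B/G FRET substrate 2 hr RT, fluorescence intensity read.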

For assay [4] the target is unchanged. As to the kind of experiment: qHTS assay to identify small molecule antagonists of the progesterone receptor (PR) signaling pathway (AID 1346795; active = well fitted inhibition curve with a large enough effect in the signal ratio in the repeat runs, not every such curve was filed as active; the % refers to the signal ratio). The essentials:
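Beta-lactamase reporter, HEK293T PR-UAS-bla line; 2% charcoal-stripped FBS; 6 hr pre-incubation, 37C/5% CO2. Compound + R5020 1 nM final, 16 hr. LiveBLAzer B/G FRET substrate, 2 hr RT; fluorescence intensity read.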

Assay [5] in a line: qHTS assay to identify small molecule agonists of the progesterone receptor (PR) signaling pathway - cell viability counter screen (AID 1346799; calls by dose curve; also: nearly all actives have a fitted effect of over 45% in size). The essentials:
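HEK293T PR-UAS-bla, 3,000 cells/well, 2% charcoal-stripped FBS; 6 h settle, compound 16 h at 37C/5% CO2; LiveBLAzer 2 h RT, then CellTiter-Glo 30 min RT, luminescence read.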

Assay [6] in a line: qHTS assay to identify small molecule antagonists of the TGF-beta/Smad signaling pathway - cell viability counter screen (AID 1346824). Also: nearly all actives have a fitted effect of over 50% in size. In short, it runs like this: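 Cytotoxicity counter-screen run in the same wells as the beta-lactamase Smad reporter read: CellTiter-Glo luminescence after 30 min at room temperature. HEK 293T SBE-bla cells had 5 hr compound exposure at 37 C with TGF-beta1 (0.25 ng/mL stock).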

Assay [7] is described as follows: qHTS assay to identify small molecule agonists of the TGF-beta/Smad signaling pathway - cell viability counter screen (AID 1346829). Also: top concentration of the series differs between compounds; nearly all actives have a fitted effect of over 45% in size. In short, it runs like this: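 Compound-treated SBE-bla HEK 293T cells (5 hr, 37 C) were assessed for viability with CellTiter-Glo in parallel with the reporter read.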
The nature of assay [8]: qHTS assay to identify small molecule agonists of the TGF-beta/Smad signaling pathway (AID 1346859; active = well fitted activation curve with a large enough effect in the signal ratio in the repeat runs, not every such curve was filed as active; the % refers to the signal ratio; also: series mostly up to about 77 µM). In short, it runs like this: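 Read-out: fluorescence at 460 and 530 nm (405 nm excitation) after a 2 hr room-temperature incubation with beta-lactamase FRET substrate. SBE-bla HEK 293T cells had been treated with test compounds for 5 hr at 37 C.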
A short description of assay [9]: Human pregnane X receptor (PXR) small molecule agonists, qHTS cell viability counter screen (AID 1346977). Also: nearly all actives have a fitted effect of over 50% in size. The essentials: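 Fluorescence read-out (CellTiter-Fluor) of viability in PXR-Luc HepG2 cells, multiplexed with the luciferase agonist read. Compounds in DMSO added after 5hr plating; 24hr total exposure at 37C, 5% CO2.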
Assay [10] is described as follows: Caspase-3/7 induction in HepG2 cells by small molecules, qHTS assay (AID 1346978). Also: nearly all actives have a fitted effect of over 15% in size. The essentials: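 Caspase-3/7 induction was measured by Caspase-Glo 3/7 luminescence (30 min, room temperature) after a 17 hr compound exposure of wild-type HepG2 cells seeded at 2,000 per well and pre-incubated 5 hr.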
Assay [11] in a line: Caspase-3/7 induction in CHO-K1 cells by small molecules, qHTS assay (AID 1346980). Also: nearly all actives have a fitted effect of over 15% in size. The essentials: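 Luminescent Caspase-Glo 3/7 read (30min, room temperature) quantified apoptosis induction. Cells were wild-type CHO-K1, treated with compound for 17hr at 37 C and 5% CO2.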
A short description of assay [12]: Caspase-3/7 induction in HepG2 cells by small molecules, qHTS cell viability counter screen (AID 1346981). Also: series mostly up to about 92 µM; nearly all actives have a fitted effect of over 30% in size. In short, it runs like this:
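Treatment of HepG2 cells with DMSO-delivered compounds ran 16 hr at 37 C following a 5-hr pre-incubation of 2,000 cells/well. CellTiter-Fluor fluorescence, read after 1 hr, served as the viability measure in a qHTS format.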

Assay [13] deals with Nuclear receptor subfamily 1 group I member 2 (Homo sapiens) (UniProt O75469). As to the kind of experiment: Human pregnane X receptor (PXR) small molecule agonists, qHTS assay (AID 1346982). Also: nearly all actives have a fitted effect of over 35% in size. Also: potency is read from the fitted curve at half-maximal effect. In short, it runs like this: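 Stable HepG2 line reporting PXR-mediated CYP3A4 expression via luciferase. Treatment: 24 hr with compounds in DMSO at 37 C. Detection: ONE-Glo luminescence.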
Nuclear receptor subfamily 1 group I member 2 (Homo sapiens), sequence (O75469 whole entry, looked up): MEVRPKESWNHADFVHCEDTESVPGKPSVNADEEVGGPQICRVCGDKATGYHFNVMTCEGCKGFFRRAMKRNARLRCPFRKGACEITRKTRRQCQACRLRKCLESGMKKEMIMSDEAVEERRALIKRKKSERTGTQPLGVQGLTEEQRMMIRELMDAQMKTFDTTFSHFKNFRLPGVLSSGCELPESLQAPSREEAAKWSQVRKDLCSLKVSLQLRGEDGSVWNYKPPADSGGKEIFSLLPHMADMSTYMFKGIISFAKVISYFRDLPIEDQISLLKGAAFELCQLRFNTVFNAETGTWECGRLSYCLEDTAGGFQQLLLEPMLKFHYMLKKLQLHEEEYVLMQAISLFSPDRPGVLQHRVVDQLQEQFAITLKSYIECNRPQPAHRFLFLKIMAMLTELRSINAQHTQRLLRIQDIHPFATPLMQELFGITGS

Assay [14] is described as follows: qHTS assay to identify small molecule antagonists of the progesterone receptor (PR) signaling pathway - cell viability counter screen (AID 1346798). Also: series mostly up to about 92 µM; nearly all actives have a fitted effect of over 50% in size. In short, it runs like this:
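Luminescence readout (CellTiter-Glo, 30 min, RT) of viability in PR-UAS-bla HEK293T cells exposed to compound and R5020 agonist for 16 hr at 37C, 5% CO2; run in the same wells as the beta-lactamase reporter read.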

A short description of assay [15]: Caspase-3/7 induction in CHO-K1 cells by small molecules, qHTS cell viability counter screen (AID 1346979). Also: nearly all actives have a fitted effect of over 35% in size. In short, it runs like this: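 CHO-K1 wt, 1,500 cells/well; 5hr pre-incubation 37C/5% CO2; compound pin transfer (DMSO); 16hr exposure; CellTiter-Fluor added, 1hr, fluorescence read.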
Assay [16] concerns the target Thyrotropin-releasing hormone receptor (Homo sapiens) (UniProt P34981). As to the kind of experiment: qHTS assay to identify small molecule antagonists of the thyrotropin-releasing hormone receptor (TRHR) signaling pathway (AID 1346877; active = well fitted inhibition curve with a large enough effect in the repeat runs, not every such curve was filed as active; also: series mostly up to about 51 µM). The essentials:
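Overnight-plated (18 h, 37 °C) HEK293 cells expressing TRHR were dye-loaded 2 h, treated with compound, then stimulated with TRH at 1 nM final. Fluorescence intensity was captured every second for 3 min.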

For assay [17] the target is unchanged. As to the kind of experiment: qHTS assay to identify small molecule agonists of the thyrotropin-releasing hormone receptor (TRHR) signaling pathway (AID 1346891; calls by dose curve;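 also: HEK293 cells expressing TRHR with calcium dye readout; series mostly up to about 58 µM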). In short, it runs like this:
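HEK293/TRHR cells, 1500 per well, 18 h 37 °C; Ca dye 2 h 37 °C; pin-tool compound addition (agonist mode); kinetic fluorescence 3 min, 1 s reads; 15 concentrations, triplicate.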

For assay [18], the target named is Nuclear receptor subfamily 1 group I member 2 (Rattus norvegicus) (UniProt Q9R1A7). Kind of assay: Rat pregnane X receptor (rPXR) activation by small molecules, qHTS assay (AID 1346983). Also: nearly all actives have a fitted effect of over 20% in size. Particulars: rPXR luciferase reporter cells, One-Glo luminescence, 24 h; max activation: stronger effect = higher value. In short, it runs like this: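 Luminescent readout (One-Glo luciferase, 30 min room temperature) followed 24 hr compound treatment at 37 C of rPXR cells plated 2,000 per well and preincubated 5hr; qHTS format with compounds delivered in DMSO.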
Nuclear receptor subfamily 1 group I member 2 (Rattus norvegicus), sequence (Q9R1A7 whole entry, looked up): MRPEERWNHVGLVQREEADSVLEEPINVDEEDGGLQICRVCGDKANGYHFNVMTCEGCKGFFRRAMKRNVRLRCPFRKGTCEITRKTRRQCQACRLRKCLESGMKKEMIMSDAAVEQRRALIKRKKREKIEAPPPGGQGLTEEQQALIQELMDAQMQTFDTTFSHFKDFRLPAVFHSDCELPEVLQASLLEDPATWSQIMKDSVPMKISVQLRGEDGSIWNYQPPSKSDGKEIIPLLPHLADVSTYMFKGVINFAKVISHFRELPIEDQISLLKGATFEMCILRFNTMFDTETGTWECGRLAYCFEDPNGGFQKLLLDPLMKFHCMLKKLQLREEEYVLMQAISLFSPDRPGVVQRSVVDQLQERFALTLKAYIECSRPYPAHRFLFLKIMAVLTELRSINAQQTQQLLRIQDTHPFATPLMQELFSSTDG

Assay [19] addresses Nuclear receptor subfamily 1 group I member 2 (Homo sapiens) (UniProt O75469). As to the kind of experiment: CYP3A4 induction through human pregnane X receptor (PXR) by small molecules, qHTS assay (AID 1346984). Also: nearly all actives have a fitted effect of over 40% in size. In short, it runs like this: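 After 24 h at 37C with compound, DPX-2 cells (HepG2, co-transfected PXR response element and CYP3A4 promoter-luciferase) got 3uM final P450-Glo Luciferin-IPA for 3 h; One-Glo luminescence followed.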

Assay [20] shares this target. Kind of assay: Human pregnane X receptor (PXR) activation by small molecules, qHTS assay (AID 1346985). Also: nearly all actives have a fitted effect of over 40% in size. In short, it runs like this: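 DPX-2 cells (HepG2 co-transfected with a PXR response element and a CYP3A4-promoter luciferase construct) were seeded at 2,000 per well, rested 5 hr at 37C, then exposed to DMSO-dissolved compounds for 24 hr. Activation was read as luciferase luminescence.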
% is scaled to controls: 0 for no effect and ±100 for the full control effect.

Thyrotropin receptor (Homo sapiens), sequence (P16473 whole entry, looked up): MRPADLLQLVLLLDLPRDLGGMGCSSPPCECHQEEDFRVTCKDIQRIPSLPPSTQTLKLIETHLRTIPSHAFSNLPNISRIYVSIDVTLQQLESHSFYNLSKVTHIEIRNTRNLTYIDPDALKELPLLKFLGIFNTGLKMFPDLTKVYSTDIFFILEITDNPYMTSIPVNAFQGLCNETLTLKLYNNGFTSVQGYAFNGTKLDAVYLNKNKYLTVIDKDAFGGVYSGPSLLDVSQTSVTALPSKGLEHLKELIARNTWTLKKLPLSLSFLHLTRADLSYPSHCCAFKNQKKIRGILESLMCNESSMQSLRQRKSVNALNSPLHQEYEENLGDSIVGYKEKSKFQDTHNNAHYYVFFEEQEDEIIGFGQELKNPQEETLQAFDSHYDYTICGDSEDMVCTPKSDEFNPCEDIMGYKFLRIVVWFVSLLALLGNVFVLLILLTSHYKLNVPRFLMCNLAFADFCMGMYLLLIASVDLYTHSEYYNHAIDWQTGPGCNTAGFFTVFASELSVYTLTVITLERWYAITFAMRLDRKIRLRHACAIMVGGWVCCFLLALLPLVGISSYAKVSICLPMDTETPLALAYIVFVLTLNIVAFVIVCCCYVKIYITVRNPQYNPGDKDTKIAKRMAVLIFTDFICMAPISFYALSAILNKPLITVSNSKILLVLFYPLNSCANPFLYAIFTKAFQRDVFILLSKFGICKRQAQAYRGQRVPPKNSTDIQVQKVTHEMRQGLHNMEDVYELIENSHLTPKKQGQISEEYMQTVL
Thyrotropin-releasing hormone receptor (Homo sapiens), sequence (P34981 whole entry, looked up): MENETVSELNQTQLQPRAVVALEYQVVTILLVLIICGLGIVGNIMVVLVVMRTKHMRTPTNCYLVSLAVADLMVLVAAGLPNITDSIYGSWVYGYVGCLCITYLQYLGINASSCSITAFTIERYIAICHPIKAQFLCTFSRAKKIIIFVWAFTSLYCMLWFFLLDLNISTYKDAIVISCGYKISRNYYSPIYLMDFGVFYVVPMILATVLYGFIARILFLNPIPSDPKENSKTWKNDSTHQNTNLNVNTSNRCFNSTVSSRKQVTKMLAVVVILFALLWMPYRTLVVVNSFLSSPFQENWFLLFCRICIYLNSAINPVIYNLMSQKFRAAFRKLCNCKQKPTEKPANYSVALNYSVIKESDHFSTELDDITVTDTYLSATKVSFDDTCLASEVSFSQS
Progesterone receptor (Homo sapiens), sequence (P06401 whole entry, looked up): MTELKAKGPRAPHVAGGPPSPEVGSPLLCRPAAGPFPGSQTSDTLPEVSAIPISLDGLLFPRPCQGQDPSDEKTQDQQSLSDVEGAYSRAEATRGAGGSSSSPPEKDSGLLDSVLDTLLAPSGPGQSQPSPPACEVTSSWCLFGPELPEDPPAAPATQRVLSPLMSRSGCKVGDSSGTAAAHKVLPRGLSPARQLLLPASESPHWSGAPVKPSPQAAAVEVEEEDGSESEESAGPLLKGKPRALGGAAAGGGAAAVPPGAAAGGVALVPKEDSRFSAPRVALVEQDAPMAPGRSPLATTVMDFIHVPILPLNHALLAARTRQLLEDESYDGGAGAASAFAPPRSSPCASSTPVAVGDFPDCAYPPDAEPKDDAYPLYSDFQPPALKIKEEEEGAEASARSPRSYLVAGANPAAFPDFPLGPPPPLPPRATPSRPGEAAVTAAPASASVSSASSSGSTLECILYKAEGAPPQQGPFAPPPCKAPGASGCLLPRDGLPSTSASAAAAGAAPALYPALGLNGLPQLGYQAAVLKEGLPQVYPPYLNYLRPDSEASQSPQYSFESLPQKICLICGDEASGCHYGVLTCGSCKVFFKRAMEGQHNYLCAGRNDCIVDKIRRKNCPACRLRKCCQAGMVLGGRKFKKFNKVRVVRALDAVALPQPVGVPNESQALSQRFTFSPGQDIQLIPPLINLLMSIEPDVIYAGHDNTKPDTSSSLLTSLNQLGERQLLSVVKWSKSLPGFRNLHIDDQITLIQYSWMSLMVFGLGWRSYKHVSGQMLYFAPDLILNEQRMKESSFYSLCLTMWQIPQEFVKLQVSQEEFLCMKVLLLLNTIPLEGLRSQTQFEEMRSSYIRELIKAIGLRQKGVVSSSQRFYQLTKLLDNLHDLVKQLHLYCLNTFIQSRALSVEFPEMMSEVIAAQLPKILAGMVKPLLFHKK

For `CN1C(CSCC(F)(F)F)Nc2cc(Cl)c(S(N)(=O)=O)cc2S1(=O)=O` (stereo unspecified), the Potency entry in assay [1], in assay [2], in assay [3], in assay [4], in assay [5] and in assay [7] was “inactive” in each case. Besides, the Potency result in assay [8], in [9], in assay [10] and in assay [12] was “inactive” in each case. The molecule was classed as inactive in assay [6] and in assay [11]. In addition, the Potency in [13] was 29.8 µM (active).

Consider `O=C(C(=O)c1ccco1)c1ccco1`, for which the Potency entry in assay [1], in [2], in [4], in [14], in [7] and in assay [8] was “inactive” in each case. The Potency result in assay [9], in assay [10], in assay [15], in assay [12] and in [13] was “inactive” in each case. In addition, the Potency in assay [3] is 2.75 µM (active). Besides, the outcome in [6] and in assay [11] was inactive.

For `CCCCCCCC/C=C/C(=O)O`, the Potency entry in [1], in assay [2], in [3], in assay [14], in assay [5] and in [8] was “inactive” each time. Moreover, the Potency result in [9], in assay [10], in assay [15], in assay [12] and in assay [13] was “inactive” in each case. Besides, the molecule was classed as inactive in [6], in assay [16], in assay [17] and in assay [11].

Consider `CCCc1nc2c(C)cc(-c3nc4ccccc4n3C)cc2n1Cc1ccc(-c2ccccc2C(=O)O)cc1`, for which the Potency entry in assay [1], in [2], in assay [3], in [4], in assay [7] and in assay [9] was “inactive” in each case. The Potency entry in assay [10] was “inactive”. In addition, the call in [6], in assay [16], in assay [17] and in assay [11] was inactive. In assay [18], the max activation is -2.19%.

As for `CC(C)(C(=O)c1cccnc1)c1cccnc1`, the Potency result in assay [1], in [2], in assay [3], in assay [4], in assay [14] and in assay [8] was “inactive” each time. Besides, the Potency entry in [9], in assay [10], in assay [12], in assay [13], in [19] and in assay [20] was “inactive” in each case. Besides, the molecule was classed as inactive in assay [6], in assay [16], in assay [17] and in assay [11]. Besides, the max activation in [18] was -1.51%.

For `CCO[Si](C)(CCCOCC1CO1)OCC` (stereo unspecified), the Potency result in assay [1], in assay [2], in [3], in [4], in assay [14] and in [8] was “inactive” each time. For the same molecule, the Potency entry in [9], in assay [10], in assay [12] and in assay [13] was “inactive” each time. Further, the molecule was called inactive in [6] and in assay [11].

In the case of `O=C(O)c1cc(Cl)cc(Cl)c1O`, the Potency entry in assay [1], in assay [2], in assay [3], in [4], in assay [14] and in [7] was “inactive” each time. Besides, the Potency result in assay [8], in assay [10], in assay [15] and in [13] was “inactive” each time. Besides, the outcome in [6], in [16], in assay [17] and in [11] was inactive.

As for `CC1=C2[C@@H]([C@H](C)CC[C@H]2/C=C(\C)C(=O)O)[C@H](O)C1`, the Potency result in [1], in assay [2], in [3], in assay [14], in assay [5] and in [8] was “inactive” each time. Moreover, the Potency entry in assay [9], in assay [10], in [15] and in assay [13] was “inactive” in each case. In addition, the result in assay [6] and in [11] was inactive.

Turning to `O=C(NC(Cc1cc(=O)[nH]c2ccccc12)C(=O)O)c1ccc(Cl)cc1` (stereo unspecified), the Potency entry in [1], in assay [2], in assay [3], in [4], in [14] and in assay [7] was “inactive” each time. Moreover, the Potency entry in assay [8], in assay [9], in [10], in assay [13], in assay [19] and in assay [20] was “inactive” each time. The outcome in assay [6], in assay [16], in assay [17] and in assay [11] was inactive. Besides, in [18], the max activation was -0.429%.
